# What was measured:
# Test in all cases: DAPPL (digital affinity profiling via proximity ligation, sequencing); 10 mM Tris-HCl pH 7.5, 50 mM NaCl, 1 mM DTT, 4% glycerol, room temperature, 30 min; GST-TFs on glutathione beads, 16-mer random dsDNA library, 0.1% formaldehyde crosslink after washing; high values mean tight binding
# [1] = target: T1, FEV (Homo sapiens, UniProt Q99581 1-238); details: protein: recombinant; tags: N-terminal GST; dsDNA, one strand shown
# T1 sequence: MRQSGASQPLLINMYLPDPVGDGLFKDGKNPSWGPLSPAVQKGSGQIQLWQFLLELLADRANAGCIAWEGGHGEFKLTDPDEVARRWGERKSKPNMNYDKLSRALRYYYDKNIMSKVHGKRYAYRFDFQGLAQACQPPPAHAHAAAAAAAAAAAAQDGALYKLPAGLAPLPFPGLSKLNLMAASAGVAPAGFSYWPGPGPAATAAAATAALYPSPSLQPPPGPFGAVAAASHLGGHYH
# Outline: (§1)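 Each value of binding signal is a hexamer's read frequency for a factor divided by the same hexamer's frequency in the tag-only sample. Barcoded, bead-captured GST fusions of human transcription factors made in yeast were pooled with that sample and incubated with 200 nmole of a random double-stranded 16-mer DNA library in Tris/NaCl/DTT/glycerol buffer at room temperature for 30 min. Washing, 0.1% formaldehyde crosslinking, proximity ligation, PCR and Illumina NextSeq500 sequencing followed.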
# [2] = target: ETV5 (Homo sapiens, UniProt P41161 1-510); details: protein: recombinant; tags: N-terminal GST; dsDNA, one strand shown
# Outline: as §1
# [3] = target: HSF1 (Homo sapiens, UniProt Q00613 1-529); details: protein: recombinant; tags: N-terminal GST; chain copies: 3; dsDNA, one strand shown
# Outline: as §1
# [4] = target: T2, SPIC (Homo sapiens, UniProt Q8N5J4 1-248); details: protein: recombinant; tags: N-terminal GST; dsDNA, one strand shown
# T2 sequence: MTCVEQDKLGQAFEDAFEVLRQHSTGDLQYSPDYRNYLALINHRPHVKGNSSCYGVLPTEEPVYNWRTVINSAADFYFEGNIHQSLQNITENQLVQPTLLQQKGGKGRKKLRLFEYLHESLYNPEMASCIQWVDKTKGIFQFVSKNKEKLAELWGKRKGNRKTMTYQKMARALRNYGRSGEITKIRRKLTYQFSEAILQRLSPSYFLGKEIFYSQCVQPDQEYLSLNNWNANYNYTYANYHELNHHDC
# Outline: as §1
# [5] = target: ELF4 (Homo sapiens, UniProt Q99607 1-663); details: protein: recombinant; tags: N-terminal GST; dsDNA, one strand shown
# Outline: as §1
# [6] = target: T3, ELK4 (Homo sapiens, UniProt P28324-2 1-405); details: protein: recombinant; tags: N-terminal GST; dsDNA, one strand shown
# T3 sequence: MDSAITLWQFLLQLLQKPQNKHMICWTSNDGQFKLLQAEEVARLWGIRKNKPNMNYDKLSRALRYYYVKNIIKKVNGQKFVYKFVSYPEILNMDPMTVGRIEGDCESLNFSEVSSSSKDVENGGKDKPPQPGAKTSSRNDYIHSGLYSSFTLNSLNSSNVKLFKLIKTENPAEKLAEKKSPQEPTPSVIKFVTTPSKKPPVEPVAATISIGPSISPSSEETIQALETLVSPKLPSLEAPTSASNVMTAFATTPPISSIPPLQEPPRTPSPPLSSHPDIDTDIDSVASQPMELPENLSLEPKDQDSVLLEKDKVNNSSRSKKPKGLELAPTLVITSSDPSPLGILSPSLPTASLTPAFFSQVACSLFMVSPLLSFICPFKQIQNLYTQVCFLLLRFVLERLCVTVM
# Outline: as §1
# [7] = target: T4, ETV2 (Homo sapiens, UniProt O00321 1-342); details: protein: recombinant; tags: N-terminal GST; dsDNA, one strand shown
# T4 sequence: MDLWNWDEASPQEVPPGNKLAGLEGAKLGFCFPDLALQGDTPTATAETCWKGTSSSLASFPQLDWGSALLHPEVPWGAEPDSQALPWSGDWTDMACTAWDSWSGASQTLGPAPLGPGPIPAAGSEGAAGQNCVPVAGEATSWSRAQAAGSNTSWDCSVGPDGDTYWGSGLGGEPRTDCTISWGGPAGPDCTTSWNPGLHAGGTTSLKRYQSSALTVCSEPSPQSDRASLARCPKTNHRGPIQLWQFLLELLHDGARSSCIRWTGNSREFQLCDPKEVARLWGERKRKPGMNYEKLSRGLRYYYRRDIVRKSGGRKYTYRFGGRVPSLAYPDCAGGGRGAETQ
# Outline: as §1
# [8] = target: T5, ELF3 (Homo sapiens, UniProt P78545 1-371); details: protein: recombinant; tags: N-terminal GST; dsDNA, one strand shown
# T5 sequence: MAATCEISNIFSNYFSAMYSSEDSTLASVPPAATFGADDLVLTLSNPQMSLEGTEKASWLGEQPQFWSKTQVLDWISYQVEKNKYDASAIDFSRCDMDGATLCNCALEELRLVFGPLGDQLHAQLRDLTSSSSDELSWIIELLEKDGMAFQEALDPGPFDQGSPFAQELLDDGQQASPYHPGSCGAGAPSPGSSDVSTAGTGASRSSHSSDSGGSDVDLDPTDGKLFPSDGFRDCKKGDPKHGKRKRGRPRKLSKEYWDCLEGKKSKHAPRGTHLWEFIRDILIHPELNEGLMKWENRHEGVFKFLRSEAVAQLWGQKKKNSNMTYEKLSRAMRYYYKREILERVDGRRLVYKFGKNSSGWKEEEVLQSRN
# Outline: as §1
# [9] = target: CRX (Homo sapiens, UniProt O43186 1-299); details: protein: recombinant; tags: N-terminal GST; dsDNA, one strand shown
# Outline: as §1
# [10] = target: ETV1 (Homo sapiens, UniProt P50549 1-477); details: protein: recombinant; tags: N-terminal GST; dsDNA, one strand shown
# Outline: as §1
# [11] = target: T6, ERF (Homo sapiens, UniProt P50548 1-548); details: protein: recombinant; tags: N-terminal GST; dsDNA, one strand shown
# T6 sequence: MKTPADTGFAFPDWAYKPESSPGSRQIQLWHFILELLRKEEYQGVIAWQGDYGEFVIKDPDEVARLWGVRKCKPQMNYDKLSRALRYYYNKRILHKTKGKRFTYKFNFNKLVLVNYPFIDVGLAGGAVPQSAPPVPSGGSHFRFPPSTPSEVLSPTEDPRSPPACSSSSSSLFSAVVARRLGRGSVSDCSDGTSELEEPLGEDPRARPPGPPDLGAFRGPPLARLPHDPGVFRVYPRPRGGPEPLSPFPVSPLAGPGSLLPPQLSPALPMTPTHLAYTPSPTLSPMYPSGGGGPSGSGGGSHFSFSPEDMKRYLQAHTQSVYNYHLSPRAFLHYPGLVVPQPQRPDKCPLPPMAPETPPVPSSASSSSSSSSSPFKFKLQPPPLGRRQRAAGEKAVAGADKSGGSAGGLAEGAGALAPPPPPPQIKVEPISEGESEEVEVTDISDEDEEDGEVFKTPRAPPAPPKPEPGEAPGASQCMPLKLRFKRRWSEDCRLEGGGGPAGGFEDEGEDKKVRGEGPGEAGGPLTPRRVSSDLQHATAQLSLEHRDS
# Outline: as §1
# [12] = target: T7, ETV3L (Homo sapiens, UniProt Q6ZN32 1-361); details: protein: recombinant; tags: N-terminal GST; dsDNA, one strand shown
# T7 sequence: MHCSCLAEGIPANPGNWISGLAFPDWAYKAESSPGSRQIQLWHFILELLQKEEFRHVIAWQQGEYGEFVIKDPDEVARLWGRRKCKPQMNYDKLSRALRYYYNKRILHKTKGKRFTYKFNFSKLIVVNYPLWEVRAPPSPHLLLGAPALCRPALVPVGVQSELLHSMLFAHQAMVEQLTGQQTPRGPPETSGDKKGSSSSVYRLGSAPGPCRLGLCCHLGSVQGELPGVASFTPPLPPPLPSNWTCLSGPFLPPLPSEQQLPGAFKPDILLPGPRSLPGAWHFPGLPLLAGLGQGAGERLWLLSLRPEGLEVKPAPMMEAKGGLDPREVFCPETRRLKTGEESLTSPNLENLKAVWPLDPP
# Outline: as §1
# [13] = target: T8, ETS2 (Homo sapiens, UniProt P15036 1-469); details: protein: recombinant; tags: N-terminal GST; dsDNA, one strand shown
# T8 sequence: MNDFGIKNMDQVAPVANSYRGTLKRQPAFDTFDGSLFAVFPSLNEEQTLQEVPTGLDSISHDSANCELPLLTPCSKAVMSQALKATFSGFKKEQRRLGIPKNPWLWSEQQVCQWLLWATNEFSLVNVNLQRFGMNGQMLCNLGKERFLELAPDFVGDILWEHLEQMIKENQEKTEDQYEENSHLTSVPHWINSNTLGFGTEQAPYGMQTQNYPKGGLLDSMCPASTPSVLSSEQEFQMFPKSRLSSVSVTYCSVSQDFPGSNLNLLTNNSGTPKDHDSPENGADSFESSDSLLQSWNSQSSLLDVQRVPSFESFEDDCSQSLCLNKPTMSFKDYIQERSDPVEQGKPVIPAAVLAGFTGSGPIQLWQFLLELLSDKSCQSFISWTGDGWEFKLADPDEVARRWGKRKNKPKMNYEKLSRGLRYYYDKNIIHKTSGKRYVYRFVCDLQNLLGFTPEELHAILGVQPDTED
# Outline: as §1
# [14] = target: T9, SPDEF (Homo sapiens, UniProt O95238 1-335); details: protein: recombinant; tags: N-terminal GST; dsDNA, one strand shown
# T9 sequence: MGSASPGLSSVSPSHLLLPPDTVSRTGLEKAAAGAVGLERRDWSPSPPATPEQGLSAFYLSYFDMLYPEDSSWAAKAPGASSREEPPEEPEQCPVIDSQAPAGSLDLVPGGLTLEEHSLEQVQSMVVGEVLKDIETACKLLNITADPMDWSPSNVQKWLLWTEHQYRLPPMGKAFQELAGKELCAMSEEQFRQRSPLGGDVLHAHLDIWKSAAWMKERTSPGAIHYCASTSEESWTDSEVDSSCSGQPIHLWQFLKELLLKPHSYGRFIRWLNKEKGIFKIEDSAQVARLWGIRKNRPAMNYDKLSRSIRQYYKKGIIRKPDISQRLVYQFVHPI
# Outline: as §1
# [15] = target: T10, ETV7 (Homo sapiens, UniProt Q9Y603 1-341); details: protein: recombinant; tags: N-terminal GST; dsDNA, one strand shown
# T10 sequence: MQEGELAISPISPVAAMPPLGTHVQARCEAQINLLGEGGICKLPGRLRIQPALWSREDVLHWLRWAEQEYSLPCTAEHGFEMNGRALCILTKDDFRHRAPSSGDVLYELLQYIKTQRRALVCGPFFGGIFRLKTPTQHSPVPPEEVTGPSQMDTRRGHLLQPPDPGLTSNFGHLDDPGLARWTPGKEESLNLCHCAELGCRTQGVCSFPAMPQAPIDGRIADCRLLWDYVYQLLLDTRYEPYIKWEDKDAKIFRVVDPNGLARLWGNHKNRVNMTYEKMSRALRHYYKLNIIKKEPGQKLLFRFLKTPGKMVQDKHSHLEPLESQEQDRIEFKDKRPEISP
# Outline: as §1
# [16] = target: T11, ELF5 (Homo sapiens, UniProt Q9UKW6-2 1-255); details: protein: recombinant; tags: N-terminal GST; dsDNA, one strand shown
# T11 sequence: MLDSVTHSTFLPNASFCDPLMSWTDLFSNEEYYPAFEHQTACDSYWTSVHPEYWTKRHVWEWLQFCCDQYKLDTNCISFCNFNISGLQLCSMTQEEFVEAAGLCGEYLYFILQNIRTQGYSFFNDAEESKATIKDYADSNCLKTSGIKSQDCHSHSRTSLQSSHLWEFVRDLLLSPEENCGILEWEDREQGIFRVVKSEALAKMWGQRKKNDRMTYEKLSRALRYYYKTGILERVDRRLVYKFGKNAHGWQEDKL
# Outline: as §1
# [17] = target: T12, ETV3 (Homo sapiens, UniProt P41162-2 1-143); details: protein: recombinant; tags: N-terminal GST; dsDNA, one strand shown
# T12 sequence: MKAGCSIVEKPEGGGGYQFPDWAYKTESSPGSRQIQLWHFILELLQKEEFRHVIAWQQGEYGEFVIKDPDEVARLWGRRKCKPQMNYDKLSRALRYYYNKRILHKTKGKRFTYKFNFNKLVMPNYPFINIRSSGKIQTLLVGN
# Outline: as §1
# [18] = target: ETV6 (Homo sapiens, UniProt P41212 1-452); details: protein: recombinant; tags: N-terminal GST; dsDNA, one strand shown
# Outline: as §1
# Sequence of ETV6 (P41212 whole entry): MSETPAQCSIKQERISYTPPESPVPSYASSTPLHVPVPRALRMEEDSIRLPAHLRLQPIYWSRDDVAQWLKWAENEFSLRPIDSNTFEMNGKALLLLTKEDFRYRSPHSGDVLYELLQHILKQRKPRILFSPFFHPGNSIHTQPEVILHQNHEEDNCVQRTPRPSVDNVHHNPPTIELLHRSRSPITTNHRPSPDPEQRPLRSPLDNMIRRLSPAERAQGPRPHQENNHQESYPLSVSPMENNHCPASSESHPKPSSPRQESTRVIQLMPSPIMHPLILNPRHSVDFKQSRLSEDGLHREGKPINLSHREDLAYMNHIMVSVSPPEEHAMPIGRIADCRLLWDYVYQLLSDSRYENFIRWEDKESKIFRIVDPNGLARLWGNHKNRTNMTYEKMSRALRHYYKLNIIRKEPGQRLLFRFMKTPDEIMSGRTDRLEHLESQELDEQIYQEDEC
# Sequence of ETV1 (P50549 whole entry): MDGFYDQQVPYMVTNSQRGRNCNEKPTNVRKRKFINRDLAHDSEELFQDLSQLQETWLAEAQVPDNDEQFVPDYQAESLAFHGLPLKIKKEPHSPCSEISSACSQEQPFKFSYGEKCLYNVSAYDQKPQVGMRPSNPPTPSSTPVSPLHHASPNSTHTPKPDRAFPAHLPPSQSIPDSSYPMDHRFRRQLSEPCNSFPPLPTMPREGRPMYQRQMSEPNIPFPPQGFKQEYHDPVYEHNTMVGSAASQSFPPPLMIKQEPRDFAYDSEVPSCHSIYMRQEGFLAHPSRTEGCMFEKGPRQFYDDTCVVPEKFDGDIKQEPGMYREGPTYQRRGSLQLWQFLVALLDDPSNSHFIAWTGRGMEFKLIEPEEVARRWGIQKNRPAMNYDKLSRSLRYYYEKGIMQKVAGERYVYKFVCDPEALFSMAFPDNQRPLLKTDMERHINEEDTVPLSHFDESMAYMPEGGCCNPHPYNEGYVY
# Sequence of CRX (O43186 whole entry): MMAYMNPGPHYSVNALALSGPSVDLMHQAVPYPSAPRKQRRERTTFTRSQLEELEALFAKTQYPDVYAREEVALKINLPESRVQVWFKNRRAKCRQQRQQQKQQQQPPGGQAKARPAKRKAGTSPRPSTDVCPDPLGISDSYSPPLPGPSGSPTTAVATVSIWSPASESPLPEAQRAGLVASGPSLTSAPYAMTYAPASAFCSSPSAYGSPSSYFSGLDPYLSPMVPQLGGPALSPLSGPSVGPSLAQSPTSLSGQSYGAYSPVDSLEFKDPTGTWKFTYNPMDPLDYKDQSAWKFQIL
# Sequence of ELF4 (Q99607 whole entry): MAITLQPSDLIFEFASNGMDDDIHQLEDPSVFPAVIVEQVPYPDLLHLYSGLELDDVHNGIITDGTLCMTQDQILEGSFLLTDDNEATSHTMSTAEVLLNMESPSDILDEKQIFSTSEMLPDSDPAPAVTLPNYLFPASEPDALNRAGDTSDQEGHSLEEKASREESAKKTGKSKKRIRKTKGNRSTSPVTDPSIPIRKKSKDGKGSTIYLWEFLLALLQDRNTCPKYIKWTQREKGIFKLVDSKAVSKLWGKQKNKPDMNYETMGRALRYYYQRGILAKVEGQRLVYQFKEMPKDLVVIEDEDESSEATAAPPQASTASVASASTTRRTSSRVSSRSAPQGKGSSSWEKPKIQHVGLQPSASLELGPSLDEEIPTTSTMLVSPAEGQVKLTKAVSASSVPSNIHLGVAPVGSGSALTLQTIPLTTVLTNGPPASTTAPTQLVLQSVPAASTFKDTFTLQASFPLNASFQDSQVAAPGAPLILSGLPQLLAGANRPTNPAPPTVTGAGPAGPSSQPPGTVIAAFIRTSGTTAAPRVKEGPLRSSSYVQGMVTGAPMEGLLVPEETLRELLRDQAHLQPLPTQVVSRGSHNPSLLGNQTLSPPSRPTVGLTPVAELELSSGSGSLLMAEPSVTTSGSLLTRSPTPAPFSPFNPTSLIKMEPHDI
# Sequence of HSF1 (Q00613 whole entry): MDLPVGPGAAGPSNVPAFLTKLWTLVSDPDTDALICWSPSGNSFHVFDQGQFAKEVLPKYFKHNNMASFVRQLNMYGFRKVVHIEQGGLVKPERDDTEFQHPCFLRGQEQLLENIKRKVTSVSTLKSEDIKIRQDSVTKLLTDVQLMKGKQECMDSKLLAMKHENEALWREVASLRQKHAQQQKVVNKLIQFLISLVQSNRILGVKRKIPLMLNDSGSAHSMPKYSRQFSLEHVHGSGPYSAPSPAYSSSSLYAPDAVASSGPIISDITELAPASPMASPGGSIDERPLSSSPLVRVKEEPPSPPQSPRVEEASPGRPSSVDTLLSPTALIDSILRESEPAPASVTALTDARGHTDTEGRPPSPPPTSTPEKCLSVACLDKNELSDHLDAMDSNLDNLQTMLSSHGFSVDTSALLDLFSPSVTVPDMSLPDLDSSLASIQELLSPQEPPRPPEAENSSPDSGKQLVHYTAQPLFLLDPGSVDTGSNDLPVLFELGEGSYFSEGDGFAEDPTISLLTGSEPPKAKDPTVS
# Sequence of ETV5 (P41161 whole entry): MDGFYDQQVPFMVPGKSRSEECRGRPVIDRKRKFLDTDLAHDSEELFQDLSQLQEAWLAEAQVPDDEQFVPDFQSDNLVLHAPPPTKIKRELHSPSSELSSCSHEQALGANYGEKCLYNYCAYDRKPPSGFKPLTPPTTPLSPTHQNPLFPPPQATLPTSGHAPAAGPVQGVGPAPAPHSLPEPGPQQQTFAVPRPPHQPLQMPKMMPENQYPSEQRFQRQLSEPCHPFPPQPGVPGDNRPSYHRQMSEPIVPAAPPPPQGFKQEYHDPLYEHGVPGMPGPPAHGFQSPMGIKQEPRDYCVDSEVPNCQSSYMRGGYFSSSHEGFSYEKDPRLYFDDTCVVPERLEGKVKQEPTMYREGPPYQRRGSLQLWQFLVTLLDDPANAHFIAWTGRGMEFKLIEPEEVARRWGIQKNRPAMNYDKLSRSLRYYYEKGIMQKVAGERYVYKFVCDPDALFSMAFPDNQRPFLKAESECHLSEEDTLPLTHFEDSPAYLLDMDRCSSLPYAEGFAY
sequence,measurement,setting,value
CCAATA,binding signal,[1],"1.19 fold enrichment (6-mer frequency, TF over GST control)"
same,binding signal,[2],"1.29 fold enrichment (6-mer frequency, TF over GST control)"
same,binding signal,[3],"1.12 fold enrichment (6-mer frequency, TF over GST control)"
same,binding signal,[4],"1.18 fold enrichment (6-mer frequency, TF over GST control)"
same,binding signal,[5],"1.29 fold enrichment (6-mer frequency, TF over GST control)"
same,binding signal,[6],"1.23 fold enrichment (6-mer frequency, TF over GST control)"
same,binding signal,[7],"1.09 fold enrichment (6-mer frequency, TF over GST control)"
same,binding signal,[8],"1.25 fold enrichment (6-mer frequency, TF over GST control)"
same,binding signal,[9],"1.22 fold enrichment (6-mer frequency, TF over GST control)"
same,binding signal,[10],"1.21 fold enrichment (6-mer frequency, TF over GST control)"
same,binding signal,[11],"1.34 fold enrichment (6-mer frequency, TF over GST control)"
same,binding signal,[12],"1.21 fold enrichment (6-mer frequency, TF over GST control)"
same,binding signal,[13],"1.28 fold enrichment (6-mer frequency, TF over GST control)"
same,binding signal,[14],"1.24 fold enrichment (6-mer frequency, TF over GST control)"
same,binding signal,[15],"1.14 fold enrichment (6-mer frequency, TF over GST control)"
same,binding signal,[16],"1.13 fold enrichment (6-mer frequency, TF over GST control)"
same,binding signal,[17],"1.19 fold enrichment (6-mer frequency, TF over GST control)"
same,binding signal,[18],"1.23 fold enrichment (6-mer frequency, TF over GST control)"

# — PMC7862700, “An all-to-all approach to the identification of sequence-specific readers for epigenetic DNA modifications on cytosine”
